This passage reports outcome and AC50 results from PubChem BioAssay (EPA / NIEHS).

Calls of active or inactive are those of the source. The calls were made as follows: active = hit-call score of the fitted dose curve at least 0.9, where 1 is the maximum; inactive = score below 0.9.

Read-out in the assay: Glutamate-cysteine ligase catalytic (GCLC), GCLC (gene 2729)
Nature of the assay: LTEA_HepaRG_GCLC: Life Technologies and Expression Analysis (LTEA) Assay for Glutamate-cysteine ligase catalytic (GCLC) using HepaRG (AID 2283498). The conditions noted are these: mRNA level, 48 h; actives raise or lower the signal. On the procedure: LTEA_HepaRG is a cell based, multiplexed-readout assay that uses HepaRG, a human liver cell line, with measurements taken at 48 hours after chemical dosing on a 96-well plate.LTEA_HepaRG_GCLC is one of 102 assay component(s) measured in the LTEA HepaRG cell culture assay. It is a marker of Oxidative Stress.Data from the assay component LTEA_HepaRG_GCLC was analyzed into 1 endpoint. This assay endpoint, LTEA_HepaRG_GCLC, was analyzed with bidirectional fitting relative to DMSO as the negative control and baseline of activity. Using a type of inducible reporter, measures of mRNA induction for gain or loss-of-signal activity can be used to understand regulation of transcription factor activity. To generalize the intended target to other relatable targets, this assay endpoint is annotated to the ligase intended target family, where the subfamily is C-N ligase.
A total of 1060 chemcials from the ToxCast library were tested in eight-point concentration-response experiments. Cell culture and cytotoxicity assays were conducted at Thermo Fisher Scientific's Custom Services facility (Madison, WI). A single lot of human HepaRG cells (Thermo Fisher Scientific, Frederick, MD) was used for the cell culture experiments. 96-well format collagen type I coated plates of human HepaRG cells were prepared using established methods. Briefly, cryopreserved HepaRG cells were thawed, plated at a density of approximately 100,000 cells/well in HepaRG Thaw, Plate, and General Purpose media (HPRG770, Thermo Fisher Scientific), and incubated for 48 hours. 0.5% DMSO was selected as vehicle control to balance the requisite need of DMSO in HepaRG cultures to maintain differentiation (for example, baseline metabolism, proportions of hepatocytes vs. cholangiocytes), while enabling further hepatic receptor pathway activation (for example, PXR and CAR) in response to chemical exposure. 48 hours after plating, the culture medium was replaced with HepaRG Serum-Free Incudtion Media. Cells were exposed to each test chemical in duplicate and maintained in CO2 incubators for another 48 hours. Chemical plates were thawed to room temperature and 200x concentrations of treatment groups were prepared. 8-point conentration-reponse curves were made with the highest exposure at 100 uM, followed by half-log dilutions, all in 0.5% DMSO. Each test plate contained variouse controls, induction positive controls (1mM phenobarbital), cytotoxicity positive controls ([…] aflatoxin B1), vehicle controls (0.5% DMSO), and total lysis controls (0.5% DMSO). Cell morphology images were taken using an Essen IncuCyte FLR automated microscope, with six 96-well plates imaged in about 24 minutes. Images were captured and exported and JPEG files. Spent culture media was transfered to black-well plates for the LDH assay, and remaining media was sorted at -80 C for later use. Cells were treated with RLT buffer and frozen until shipped for gene expression analysis. Total RNA was isolated from the cell suspension in 75 uL of Buffer RLT (Qiagen, Germantown, MD 20874) by Quintiles/Expression Analysis (Durham, NC) using a custom isolation procedure. Total RNA from each plate well was transferred to a preamplification plate. Fluidigm's 96.96 Dynamic ArrayTM (Fluidigm, Amsterdam, the Netherlands) technology was used for gene expression analyses by quantitative reverse transcription polymerase chain reaction (qRT-PCR, performed by Quintiles/Expression Analysis, Durham, NC)89. Standard TaqManTM Assays (Applied Biosystems/ThermoFisher Scientific, Foster City, CA) were used to assess the expression of 93 genes selected based on their selectivity and sensitivity to important hepatic receptors known to be modulated by environmental chemicals; importance in human hepatocyte functionality; and hepatotoxicity. […]
For `Oc1c(Cl)cc(Cl)cc1Cl`, the molecule was classed as inactive. Still for that read-out and setting: the value for `CC(C)(C)c1ccccc1O` was “inactive”.

In the case of `Clc1cccc(Cl)c1Cl`, the molecule was classed as inactive.

Regarding `O=C(O)C1(c2ccc3c(c2)OC[C@H](Cc2ccc(-c4ccccc4)cc2)[C@H]3O)CCCC1`, the AC50 is 75.6 µM (active). On to `Cc1cc(C)cc(C)c1`, for which the outcome was inactive. On the same count and under the same terms, next, `N#Cc1cccnc1`: “inactive”. On to `Oc1cc(Cl)c(Cl)cc1Cl`, for which the molecule was called inactive. Regarding `O=C(N[C@H]1CN2CCC1CC2)c1ccc2c(c1)OCCO2`, the molecule was called inactive. As for `CN(C)C(=S)S`, the call was inactive. As to `Clc1cccc(Cl)c1`, the molecule was classed as inactive. Still for that read-out and setting: the value for `COc1ccccc1N` was “inactive”; that for `CC(C)O.CC(C)O.OCCN(CCO)CCO.OCCN(CCO)CCO.[Ti]` was “inactive”; that for `OCCN(CCO)CCO` was “inactive”. `CCCCCCCCCCCCc1cccc(S(=O)(=O)O)c1`: the molecule was called inactive.

The AC50 is the concentration giving half of the maximal activity seen.
